From PubChem BioAssay (Tox21)
“And” between values parts separate entries of the source, which are not always exact repeats. Equal values may be shown once. Results filed as inconclusive are left out. More than one record can exist for a structure, and the calls need not agree. The source made the active and inactive calls. Unless noted, the call rests on the fitted dose curve; in most records, active means well fitted curve in the direction sought with a large enough effect in the repeat runs; inconclusive means weak or mixed curves; inactive means no such curve, though single readings can be large; an effect the other way counts as inactive or inconclusive.

Legend:
[1] = A CellTox Green Cytotoxicity Assay to monitor cytotoxicity in HEK293 cells - 8 hour (AID 1224884); further: nearly all actives have a fitted effect of over 35% in size; further: potency means the concentration at half of the fitted maximal effect
How it was run: (§1)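 Fluorescence from a DNA-binding dye excluded by viable cells was measured repeatedly in the same HEK293 wells (600 cells/well) during continuous compound exposure at 37 C. Each assay gives one read point: 0, 8, 16, 24, 32 or 40 h.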

[2] = qHTS RealTime-Glo MT Cell Viability Assay in HEK293 cells - 24 hour (AID 1224886); further: nearly all actives have a fitted effect of over 50% in size; further: potency means the concentration at half of the fitted maximal effect
How it was run: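 HEK293 cells seeded with NanoLuc/prosubstrate reagent, rested 5 h at 37 C, then dosed and kept at 37 C up to 40 h. Nonlytic real-time luminescence from viable cells read at 0, 8, 16, 24, 32 and 40 h.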

[3] = qHTS RealTime-Glo MT Cell Viability Assay in HEK293 cells - 8 hour (AID 1224887); further: nearly all actives have a fitted effect of over 50% in size; further: potency means the concentration at half of the fitted maximal effect
How it was run: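 Luminescence, which tracks viable cell number through reduction of the prosubstrate to a NanoLuc substrate, was read over continuous 37 C culture. Cells (600/well) were premixed with reagent and rested 5 h before 23 nL of compound in DMSO was pinned.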

[4] = A CellTox Green Cytotoxicity Assay to monitor cytotoxicity in HEK293 cells - 16 hour (AID 1224888); further: nearly all actives have a fitted effect of over 35% in size; further: potency means the concentration at half of the fitted maximal effect
How it was run: as §1

[5] = qHTS RealTime-Glo MT Cell Viability Assay in HepG2 cells - 0 hour (AID 1224889); further: nearly all actives have a fitted effect of over 50% in size; further: potency means the concentration at half of the fitted maximal effect
How it was run: (§2)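 HepG2 cells (600/well) were dispensed with RealTime-Glo reagents, incubated 5 h at 37 °C, then treated with compounds in DMSO for up to 40 h. Nonlytic NanoLuc luminescence reflecting viable cells was read at each stated time point.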

[6] = A CellTox Green Cytotoxicity Assay to monitor cytotoxicity in HepG2 cells - 8 hour (AID 1224890); further: nearly all actives have a fitted effect of over 45% in size; further: potency means the concentration at half of the fitted maximal effect
How it was run: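 Real-time cytotoxicity: fluorescence of a cell-impermeant cyanine dye binding DNA of dead HepG2 cells, measured repeatedly (0–40 h) during compound exposure at 37 C. Cells seeded 600/well with reagent, dosed after 5 h.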

[7] = qHTS assay to identify small molecule antagonists of the estrogen receptor alpha (ER-alpha) signaling pathway using the BG1 cell line in the presence of 0.1 nM 17-beta-estradiol - cell viability counter screen (AID 1259241); further: nearly all actives have a fitted effect of over 40% in size; further: potency means the concentration at half of the fitted maximal effect
How it was run: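 VM7Luc4E2 cells (endogenous ER-alpha, 4×ERE-luciferase), hormone-starved 5 days in charcoal-stripped FBS, were treated with compounds plus 0.1 nM 17beta-estradiol for 22 hr at 37C; viability read in same wells as CellTiter-Fluor live-cell protease fluorescence.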

[8] = qHTS assay to identify small molecule antagonists of the androgen receptor (AR) signaling pathway using the MDA cell line in the presence of 0.5 nM R1881 - cell viability counter screen (AID 1259242); further: nearly all actives have a fitted effect of over 45% in size; further: potency means the concentration at half of the fitted maximal effect
How it was run: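 Live-cell protease activity was measured by CellTiter-Fluor fluorescence after 30 min. Before that, MDA-kb2 MMTV-luciferase cells had 16 hr at 37C without CO2, exposed to test compounds and 0.5 nM R1881 final.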

[9] = target: Androgen receptor (Homo sapiens) (UniProt P10275); assay: qHTS assay to identify small molecule antagonists of the androgen receptor (AR) signaling pathway using the MDA cell line in the presence of 0.5 nM R1881 (AID 1259243); further: nearly all actives have a fitted effect of over 50% in size; further: potency means the concentration at half of the fitted maximal effect
How it was run: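 Luminescent reporter readout (ONE-Glo, 30 min, room temperature) after 16 hr co-treatment of MDA-kb2 cells with test compounds and 0.5 nM R1881 final, at 37C without CO2. The MMTV-driven luciferase responds to both AR and GR.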

[10] = target: Estrogen receptor (Homo sapiens) (UniProt P03372); assay: qHTS assay to identify small molecule antagonists of the estrogen receptor alpha (ER-alpha) signaling pathway using the BG1 cell line in the presence of 0.1 nM 17-beta-estradiol (AID 1259244); further: nearly all actives have a fitted effect of over 50% in size; further: potency means the concentration at half of the fitted maximal effect
How it was run: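 Luciferase luminescence (ONE-Glo, 30 min at room temperature) was read after 22 hr at 37C exposure to compounds plus 17beta-estradiol at 0.1 nM final. Cells were VM7Luc4E2 with endogenous ER-alpha and an ERE-driven luciferase, pre-cultured 5 days in hormone-depleted medium.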

[11] = qHTS assay to identify small molecule HDAC inhibitors (AID 1259364); further: nearly all actives have a fitted effect of over 45% in size; further: potency means the concentration at half of the fitted maximal effect
How it was run: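 Luminescence read after 30 min room-temperature HDAC-Glo incubation measures cellular class I/II HDAC activity. Compounds were applied for 2 hr at 37 C to HCT-116 wild-type cells seeded the day before.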

[12] = qHTS assay to identify small molecule HDAC inhibitors - cell viability counter screen (AID 1259365)
How it was run: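 Wild-type HCT-116 cells were seeded at 1,500 per well, incubated overnight at 37 C, then exposed to compounds in DMSO for 2hr. Viability was read by CellTiter-Glo luminescence after 30min at room temperature.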

[13] = qHTS assay to identify small molecule antagonists of the sonic hedgehog signaling (Shh) pathway - cell viability counter screen (AID 1259367); further: nearly all actives have a fitted effect of over 55% in size; further: potency means the concentration at half of the fitted maximal effect
How it was run: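 Cytotoxicity was assessed in parallel with Shh reporter activity by measuring live-cell protease fluorescence (CellTiter-Fluor) in NIH/3T3 cells stably carrying Gli1-Luc, treated with compound under conditioned medium stimulation for 23 hr plus 1 hr reagent incubation.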

[14] = qHTS assay to identify small molecule agonists of the sonic hedgehog signaling (Shh) pathway (AID 1259368; calls by dose curve; further: series mostly up to about 92 µM; nearly all actives have a fitted effect of over 15% in size)
How it was run: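 Luminescence was read after 30 min at room temperature with luciferase reagent. Before that, 3T3Gli1-Luc cells (NIH/3T3 clone, stable Gli1-Luc reporter; 2,000/well) were exposed to compounds for 24 hr at 37C, 5% CO2, compounds being added 4 hr post-plating.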

[15] = qHTS RealTime-Glo MT Cell Viability Assay in HepG2 cells - 16 hour (AID 1224885); further: nearly all actives have a fitted effect of over 50% in size
How it was run: as §2

[16] = qHTS assay to identify small molecule agonists of the sonic hedgehog signaling (Shh) pathway - cell viability counter screen (AID 1259366); further: nearly all actives have a fitted effect of over 50% in size; further: potency means the concentration at half of the fitted maximal effect
How it was run: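 NIH/3T3-derived 3T3 Gli1-Luc cells (stable Gli1-responsive firefly luciferase reporter) were seeded, rested 4 hr at 37 C/5% CO2, then exposed to compounds in DMSO for 24 hr; viability was read by CellTiter-Fluor fluorescence in the same wells.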

[17] = target: Estrogen receptor beta (Homo sapiens) (UniProt Q92731); assay: qHTS assay to identify small molecule agonists of the estrogen receptor beta (ER-beta) signaling pathway (AID 1259377; active means well fitted activation curve with a large enough effect in the signal ratio in the repeat runs, not every such curve was filed as active; the % refers to the signal ratio)
How it was run: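 ER-beta-UAS-bla HEK293T (GripTite) cells carrying a UAS-driven beta-lactamase reporter, in medium with 2% charcoal-stripped FBS, were exposed to compounds for 16 hr at 37C; LiveBLAzer B/G FRET substrate was then added and fluorescence read after 2 hours at room temperature.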

[18] = qHTS assay to identify small molecule antagonists of the sonic hedgehog signaling (Shh) pathway (AID 1259369; calls by dose curve; further: nearly all actives have a fitted effect of over 45% in size; further: potency means the concentration at half of the fitted maximal effect)
How it was run: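 Antagonist mode: compound added to 3T3 Gli1-Luc cells followed by conditioned-medium stimulation, 24 h at 37 C, 5% CO2. Inhibition taken as loss of Gli1-driven luciferase luminescence.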

[19] = qHTS assay to identify small molecule phospholipidosis (PLD) inducers (AID 1259344; active means well fitted curve in the direction sought with a large enough effect; an effect the other way counts as inactive or inconclusive)
How it was run: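 Cells (HepG2, 900 per well) attach for 4 h, receive LipidTOX Red and compound together, incubate 24 h at 37 C, are fixed 30 min with paraformaldehyde/Hoechst, then imaged at one site per well.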

Measured: Potency

Sequence of Estrogen receptor (Homo sapiens) (P03372 whole entry, looked up): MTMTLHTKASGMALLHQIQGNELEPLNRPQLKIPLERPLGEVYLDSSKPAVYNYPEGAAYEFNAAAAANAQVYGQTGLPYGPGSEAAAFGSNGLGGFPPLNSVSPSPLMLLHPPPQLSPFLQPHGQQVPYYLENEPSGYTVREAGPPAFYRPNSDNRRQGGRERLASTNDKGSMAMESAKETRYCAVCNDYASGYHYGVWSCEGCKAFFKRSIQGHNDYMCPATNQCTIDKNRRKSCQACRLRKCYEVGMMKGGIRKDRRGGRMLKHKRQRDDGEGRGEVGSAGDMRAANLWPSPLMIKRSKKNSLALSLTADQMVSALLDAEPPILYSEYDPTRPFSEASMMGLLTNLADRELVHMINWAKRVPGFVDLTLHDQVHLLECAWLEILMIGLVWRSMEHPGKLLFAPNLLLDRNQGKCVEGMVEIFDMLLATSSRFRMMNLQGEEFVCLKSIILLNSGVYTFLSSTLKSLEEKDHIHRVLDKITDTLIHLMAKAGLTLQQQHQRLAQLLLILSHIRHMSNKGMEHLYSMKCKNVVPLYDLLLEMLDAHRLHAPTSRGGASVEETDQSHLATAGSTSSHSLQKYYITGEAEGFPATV
Sequence of Estrogen receptor beta (Homo sapiens) (Q92731 whole entry, looked up): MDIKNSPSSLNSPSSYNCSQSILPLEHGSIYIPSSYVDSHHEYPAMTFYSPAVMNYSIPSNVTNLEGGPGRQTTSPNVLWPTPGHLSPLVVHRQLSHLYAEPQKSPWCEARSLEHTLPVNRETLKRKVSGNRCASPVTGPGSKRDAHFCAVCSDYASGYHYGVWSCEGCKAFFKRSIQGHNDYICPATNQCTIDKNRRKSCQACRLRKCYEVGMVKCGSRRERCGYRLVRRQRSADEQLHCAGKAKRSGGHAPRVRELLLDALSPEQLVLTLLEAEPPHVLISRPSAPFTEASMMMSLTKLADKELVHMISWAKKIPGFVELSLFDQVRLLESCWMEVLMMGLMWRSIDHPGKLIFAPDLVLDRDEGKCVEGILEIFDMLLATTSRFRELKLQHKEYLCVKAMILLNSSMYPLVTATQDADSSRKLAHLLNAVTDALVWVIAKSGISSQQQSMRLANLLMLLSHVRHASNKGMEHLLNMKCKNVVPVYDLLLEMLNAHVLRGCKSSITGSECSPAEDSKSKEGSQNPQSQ
Sequence of Androgen receptor (Homo sapiens) (P10275 whole entry, looked up): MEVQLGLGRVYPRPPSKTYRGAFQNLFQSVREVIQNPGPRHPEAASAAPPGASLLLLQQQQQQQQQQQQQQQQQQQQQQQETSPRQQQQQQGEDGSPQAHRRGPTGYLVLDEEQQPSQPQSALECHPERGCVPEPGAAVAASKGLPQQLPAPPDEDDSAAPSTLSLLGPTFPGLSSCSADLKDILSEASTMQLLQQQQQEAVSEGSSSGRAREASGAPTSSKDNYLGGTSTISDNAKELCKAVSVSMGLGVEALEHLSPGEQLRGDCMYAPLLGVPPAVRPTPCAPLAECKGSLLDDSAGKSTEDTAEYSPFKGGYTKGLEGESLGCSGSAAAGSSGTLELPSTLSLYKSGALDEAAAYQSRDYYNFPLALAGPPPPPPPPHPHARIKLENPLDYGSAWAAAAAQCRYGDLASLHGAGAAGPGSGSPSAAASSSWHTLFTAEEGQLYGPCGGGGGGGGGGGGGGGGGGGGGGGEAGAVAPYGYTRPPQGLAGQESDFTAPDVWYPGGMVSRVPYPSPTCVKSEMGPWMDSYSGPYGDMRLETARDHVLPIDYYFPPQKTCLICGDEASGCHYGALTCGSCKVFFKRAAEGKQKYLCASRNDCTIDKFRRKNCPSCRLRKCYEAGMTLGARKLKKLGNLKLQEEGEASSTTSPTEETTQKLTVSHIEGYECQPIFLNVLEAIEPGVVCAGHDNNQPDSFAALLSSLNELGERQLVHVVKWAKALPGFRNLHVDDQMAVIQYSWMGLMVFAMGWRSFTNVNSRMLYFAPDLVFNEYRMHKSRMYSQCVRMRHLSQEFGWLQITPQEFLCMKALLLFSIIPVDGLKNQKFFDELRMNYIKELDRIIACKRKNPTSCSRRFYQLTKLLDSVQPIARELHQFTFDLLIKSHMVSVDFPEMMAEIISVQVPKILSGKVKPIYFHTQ

CCCCOCN(C(=O)CCl)c1c(CC)cccc1CC
active: [9] 30.6 µM | [13] 61.1 µM
inactive: [1] | [2] | [3] | [4] | [5] | [6] | [7] | [8] | [10] | [11] | [12] | [14]

CC(C)OC(=S)S
active: [16] 30.6 µM | [13] 61.1 µM
inactive: [1] | [15] | [4] | [5] | [6] | [7] | [8] | [10] | [11] | [12] | [14] | [17]

Cc1cc(N=Nc2ccccc2C)ccc1N
inactive: [1] | [4] | [5] | [6] | [14]
19.3 µM (active) and inactive: [18]
active: [2] 21.9 µM and 19.5 µM | [3] 21.9 µM and 19.5 µM | [11] 8.63 µM and 4.86 µM | [16] 27.3 µM and 30.6 µM

Nc1ccccc1C(=O)Oc1ccc2ccccc2c1
inactive: [1] | [15] | [4] | [5] | [6] | [7] | [8] | [9] | [10] | [12] | [16] | [13]
active: [11] 8.63 µM

CC(=O)c1ccc(-c2ccccc2)cc1
inactive: [15] | [2] | [3] | [4] | [5] | [6] | [7] | [8] | [10] | [16] | [13] | [14] | [18]
active: [9] 19.3 µM | [11] 24.3 µM

O=C(CBr)c1ccc(O)cc1
active: [18] 54.5 µM
inactive: [1] | [15] | [4] | [5] | [6] | [7] | [8] | [11] | [12] | [16] | [13] | [17]

ClC1=C(Cl)C2(Cl)C3C(Cl)C(Cl)CC3C1(Cl)C2(Cl)Cl (centres undefined)
active: [1] 54.8 µM | [2] 48.8 µM | [3] 48.8 µM and 49 µM | [4] 54.8 µM | [16] 43.1 µM and 61.1 µM
inactive: [5] | [7] | [8] | [10] | [13] | [14] | [18]

OC(c1ccc(Cl)cc1)(c1ccc(Cl)cc1)C(Cl)(Cl)Cl
active: [3] 49 µM
inactive: [1] | [15] | [4] | [5] | [6] | [7] | [8] | [10] | [11] | [13] | [14] | [18] | [17]

Oc1ccc(C2(c3ccc(O)cc3)CCCCC2)cc1
inactive: [15] | [5] | [6] | [11] | [12] | [14]
active: [16] 25.9 µM | [18] 46 µM

Oc1cc(Cl)c(Cl)c(Cl)c1
active: [9] 46.1 µM | [10] 41 µM | [18] 13 µM
inactive: [1] | [15] | [3] | [4] | [6] | [7] | [11] | [12] | [16] | [14] | [17]

N#C/C=C/C#N
inactive: [1] | [15] | [4] | [6] | [7] | [8] | [10] | [11] | [12] | [13] | [14] | [18]

CC1(C)[C@H](C(=O)O[C@H](C#N)c2cccc(Oc3ccccc3)c2)[C@@H]1/C=C(\Cl)C(F)(F)F
inactive: [1] | [15] | [4] | [6] | [7] | [8] | [11] | [12] | [16] | [14] | [18] | [17]

O=C(O)COc1nc(Cl)c(Cl)cc1Cl
inactive: [15] | [2] | [3] | [5] | [7] | [10] | [11] | [12] | [16] | [13] | [14] | [18]

CC(C)(C)c1cc([N+](=O)[O-])cc(C(C)(C)C)c1O
active: [8] 13.7 µM | [10] 6.11 µM | [18] 3.06 µM
inactive: [1] | [4] | [5] | [6] | [11] | [12] | [16] | [14] | [17]

Clc1ccc(CCC(Cn2ccnc2)Sc2c(Cl)cccc2Cl)cc1 (centres undefined)
inactive: [1] | [4] | [5] | [7] | [8] | [19] | [11] | [12] | [16] | [13] | [14]
active: [18] 2.98 µM

N#CC(Cl)Cl
inactive: [1] | [15] | [3] | [4] | [5] | [7] | [8] | [9] | [11] | [16] | [13] | [17]
active: [6] 1.51 µM

CC(C)CC(C)Nc1ccc(Nc2ccccc2)cc1 (centres undefined)
active: [2] 21.5 µM | [3] 19.2 µM | [5] 24.1 µM | [7] 53.5 µM | [16] 26.8 µM | [13] 16.9 µM | [18] 12 µM
inactive: [1] | [4] | [6] | [12] | [14]

CCOP(=S)(OCC)SCS(=O)(=O)CC
inactive: [1] | [15] | [4] | [6] | [7] | [8] | [9] | [10] | [11] | [12] | [16] | [13] | [14] | [18] | [17]

c1ccc2c(c1)OCC(C1=NCCN1)O2 (centres undefined)
active: [13] 2.11 µM | [18] 0.376 µM
inactive: [1] | [15] | [3] | [4] | [6] | [7] | [8] | [19] | [12] | [14] | [17]

CCOP(=O)(NC(C)C)Oc1ccc(SC)c(C)c1 (centres undefined)
inactive: [1] | [15] | [5] | [6] | [11] | [12] | [16] | [14]
active: [9] 27.3 µM

Clc1ccc(C(Cl)(Cl)Cl)c(Cl)c1
inactive: [15] | [3] | [5] | [6] | [7] | [8] | [12] | [16] | [13] | [18] | [17]

CC[C@H](C)[C@H]1O[C@]2(C=C[C@@H]1C)C[C@@H]1C[C@@H](C/C=C(\C)[C@@H](O[C@H]3C[C@H](OC)[C@@H](O[C@H]4C[C@H](OC)[C@@H](O)[C@H](C)O4)[C@H](C)O3)[C@@H](C)/C=C/C=C3\CO[C@@H]4[C@H](O)C(C)=C[C@@H](C(=O)O1)[C@]34O)O2
active: [7] 32.2 µM | [8] 36.1 µM | [10] 22.8 µM | [16] 36.1 µM | [18] 16.1 µM
inactive: [1] | [3] | [4] | [5] | [19] | [12] | [14]

Clc1ccc(Oc2ccccc2)cc1
inactive: [1] | [15] | [3] | [4] | [6] | [10] | [11] | [12] | [16] | [13] | [18]

CC(C)(C)c1ccc(CSc2cnn(C(C)(C)C)c(=O)c2Cl)cc1
active: [2] 0.0389 µM | [3] 7.76 µM | [8] 0.0686 µM | [10] 0.0154 µM
inactive: [1] | [4] | [5] | [6] | [11] | [16] | [13]
